# Inconclusive results are not listed. Entries that show only a call come without a potency. The source made the active and inactive calls. Calls follow the shape of the dose curve; as a rule, active = well fitted curve in the direction sought with a large enough effect; inconclusive = small, poorly fitted or top-dose-only effect, or another doubt; inactive = no such curve, though single readings can be large; an effect the other way counts as inactive or inconclusive.
# How the values were obtained:
# [1] = target: Muscarinic acetylcholine receptor M1 (Rattus norvegicus) (UniProt P08482); test: qHTS Assay for Antagonists of Acetylcholine Muscarinic M1 Receptor: Kinetic Measurement of Intracellular Calcium Response (AID 943); also: nearly all actives have a fitted effect of over 75% in size; also: potency is read from the fitted curve at half-maximal effect
# Procedure, shortened: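 Rat M1-CHO cells, 2000/well, overnight → Fluo-4 no-wash dye with probenecid, 1 h 37C → compound 10 min, room temp → basal read 6 s → carbachol EC80 (100 nM) → 4 min kinetic read; peak/basal.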
# [2] = target: Muscarinic acetylcholine receptor M1 (Rattus norvegicus) (UniProt P08482); test: qHTS Assay for Antagonists of Acetylcholine Muscarinic M1 Receptor: Measurement of IP-One Response (AID 944); also: nearly all actives have a fitted effect of over 75% in size; also: potency is read from the fitted curve at half-maximal effect
# Procedure, shortened: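 M1-CHO (rat), 2000 cells/well, overnight recovery; cpd 10 min; carbachol EC80 (200 nM), 30 min, HEPES buffer + 50 mM LiCl pH 7.4; IP-One HTRF, Ex 337, Em 620/665 nm.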
# [3] = target: Pyruvate kinase (Leishmania mexicana) (UniProt Q27686); test: qHTS Validation Assay for Inhibitors of Leishmania Mexicana Pyruvate Kinase (AID 945)
# Procedure, shortened: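 Eight-point qHTS titrations in triplicate, data normalized to DMSO neutral control. Reaction: 0.2 nM LmPYK E451W mutant, 0.5 mM PEP, 0.1 mM ADP, 7 mM MgCl2, pH 7.2, one hour at room temperature; luminescent ATP detection.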
# [4] = MultiTox-Fluor Cytotoxicity Assay - LYMP1-001 - Dead Cells (AID 946);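 also: cells exposed to compound for 16 h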
# Procedure, shortened: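 AC50 from Hill fit of concentration-response; data normalized to DMSO (basal) and 15 uM tetraoctylammonium bromide (100%). LYMP1-001 lymphoblastoid cells, 2500/well, 16 hr compound at 37 C; dead-cell protease fluorescence, Ex/Em 485/520.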
# [5] = MultiTox-Fluor Cytotoxicity Assay - LYMP1-001 - Live Cells (AID 947)
# Chain of Pyruvate kinase (Leishmania mexicana) (Q27686 2-499 E452W): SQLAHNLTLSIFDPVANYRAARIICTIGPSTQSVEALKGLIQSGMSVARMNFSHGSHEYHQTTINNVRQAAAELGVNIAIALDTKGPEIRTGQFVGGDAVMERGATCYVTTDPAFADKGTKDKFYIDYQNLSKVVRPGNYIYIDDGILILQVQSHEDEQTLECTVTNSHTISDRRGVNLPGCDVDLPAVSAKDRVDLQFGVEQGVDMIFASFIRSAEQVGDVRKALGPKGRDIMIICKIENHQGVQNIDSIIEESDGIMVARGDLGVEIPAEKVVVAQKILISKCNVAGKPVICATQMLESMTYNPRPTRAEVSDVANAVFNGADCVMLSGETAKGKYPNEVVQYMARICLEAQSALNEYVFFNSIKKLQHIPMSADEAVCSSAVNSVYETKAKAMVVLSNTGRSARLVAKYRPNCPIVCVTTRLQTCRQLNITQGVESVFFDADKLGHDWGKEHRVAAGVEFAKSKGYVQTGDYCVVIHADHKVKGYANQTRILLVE
# Chain of Muscarinic acetylcholine receptor M1 (Rattus norvegicus) (P08482 whole entry, looked up): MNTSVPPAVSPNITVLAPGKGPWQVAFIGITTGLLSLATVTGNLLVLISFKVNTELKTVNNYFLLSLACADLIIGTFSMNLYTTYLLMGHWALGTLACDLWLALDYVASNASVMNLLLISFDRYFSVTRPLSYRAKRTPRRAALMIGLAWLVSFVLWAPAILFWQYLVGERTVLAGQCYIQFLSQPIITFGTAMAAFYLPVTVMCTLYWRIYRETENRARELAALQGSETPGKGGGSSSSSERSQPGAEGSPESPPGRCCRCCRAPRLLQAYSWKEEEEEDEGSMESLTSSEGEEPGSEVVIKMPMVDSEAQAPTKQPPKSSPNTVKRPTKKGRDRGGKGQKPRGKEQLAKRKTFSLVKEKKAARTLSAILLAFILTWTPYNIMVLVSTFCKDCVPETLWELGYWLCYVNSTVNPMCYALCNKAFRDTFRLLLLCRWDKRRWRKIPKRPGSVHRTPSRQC
structure (smiles),measurement,setting,value
O=S1(=O)N(CCN2CC=C(c3c[nH]c4cc(F)ccc34)CC2)c2cccc3c2N1CCC3,Potency,[1],15.8 µM (active)
same,Potency,[2],14.1 µM (active)
same,Potency,[3],inactive
CC(C)CCON=O,Potency,[4],inactive
NNC(N)=O,Potency,[3],inactive
same,Potency,[4],inactive
same,Potency,[5],inactive
C[C@@H]1O[C@H](C[N+](C)(C)C)CS1,Potency,[1],inactive
same,Potency,[2],inactive
same,Potency,[3],inactive
O=CC=O,Potency,[4],inactive
same,Potency,[5],inactive

# — PubChem BioAssay (NCATS)
